# Source: PubChem BioAssay AID1159580 (chemical genetic matrix, 2015)
# “And” between values parts separate entries of the source, which are not always exact repeats. Equal entries are not always repeated. In all, about 5,500 compounds went through this assay and about 2,000 (36%) were called active. Not shown: some 18% with an inconclusive outcome. The list shows a part of the results. Unmarked numbers belong to inactive results. Rule as the data show it: active = normalized growth mostly below about 0.91 (no sharp cut-off); inconclusive = no clear call, values can overlap the other calls; inactive = mostly above about 0.92.
# Assay: chemical genetic growth profiling, strain panel (AID 1159580);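 also: tested at 20 µM; growth read once vehicle control cultures reached saturation at 30 °C; 1 = growth at the plate median or of vehicle wells; lower values mean less growth of the strain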
# Settings: S. cerevisiae deletion strains, growth OD
smiles,measurement,setting,value
CCCC(CCC)C(=O)O,normalized growth,"locus YAL013W, strain DEP1, active compounds read low",0.993 and 0.977
same,normalized growth,"locus YAL021C, strain ccr4, active compounds read low",1
same,normalized growth,"locus YAL026C, strain drs2, active compounds read low",1
same,normalized growth,"locus YAL030W, strain snc1, active compounds read low",1.01
same,normalized growth,"locus YAL040C, strain CLN3, active compounds read low",0.959
same,normalized growth,"locus YBL061C, strain skt5, active compounds read low",1
same,normalized growth,"locus YBR009C, strain hhf1, active compounds read low",1
same,normalized growth,"locus YBR021W, strain FUR4, active compounds read low",0.953
same,normalized growth,"locus YBR023C, strain chs3, active compounds read low",1.01
same,normalized growth,"locus YBR171W, strain sec66, active compounds read low",1.01
same,normalized growth,"locus YBR229C, strain ROT2, active compounds read low",0.992
same,normalized growth,"locus YBR231C, strain swc5, active compounds read low",1.01
same,normalized growth,"locus YBR279W, strain paf1, active compounds read low",1.02
same,normalized growth,"locus YCL011C, strain gbp2, active compounds read low",1.01
same,normalized growth,"locus YCL016C, strain dcc1, active compounds read low",1.01
same,normalized growth,"locus YCL029C, strain bik1, active compounds read low",0.954
same,normalized growth,"locus YCL061C, strain MRC1 (second series), active compounds read low",0.985
same,normalized growth,"locus YCL061C, strain MRC1, active compounds read low",1
same,normalized growth,"locus YCL069W, strain vba3, active compounds read low",1.02
same,normalized growth,"locus YCR088W, strain abp1, active compounds read low",1.01
same,normalized growth,"locus YDL005C, strain med2, active compounds read low",1.01
same,normalized growth,"locus YDL035C, strain GPR1, active compounds read low",1
same,normalized growth,"locus YDL040C, strain nat1, active compounds read low",1.01
same,normalized growth,"locus YDL074C, strain BRE1, active compounds read low",1
same,normalized growth,"locus YDL101C, strain DUN1, active compounds read low",1.01
same,normalized growth,"locus YDL185W, strain tfp1, active compounds read low",0.964
same,normalized growth,"locus YDL192W, strain arf1, active compounds read low",0.97
same,normalized growth,"locus YDR001C, strain nth1, active compounds read low",1.01
same,normalized growth,"locus YDR069C, strain doa4, active compounds read low",1.01
same,normalized growth,"locus YDR101C, strain arx1, active compounds read low",0.963
same,normalized growth,"locus YDR137W, strain rgp1, active compounds read low",0.985
same,normalized growth,"locus YDR150W, strain NUM1, active compounds read low",0.981
same,normalized growth,"locus YDR159W, strain sac3, active compounds read low",1.01
same,normalized growth,"locus YDR162C, strain NBP2, active compounds read low",1
same,normalized growth,"locus YDR195W, strain ref2",1.02
same,normalized growth,"locus YDR297W, strain sur2, active compounds read low",1
same,normalized growth,"locus YDR318W, strain mcm21, active compounds read low",0.97
same,normalized growth,"locus YDR334W, strain swr1, active compounds read low",1.02
same,normalized growth,"locus YDR335W, strain msn5, active compounds read low",1.01
same,normalized growth,"locus YDR363W, strain ESC2, active compounds read low",0.994
same,normalized growth,"locus YDR388W, active compounds read low",0.967
same,normalized growth,"locus YDR392W, strain spt3, active compounds read low",0.95
same,normalized growth,"locus YDR502C, strain sam2, active compounds read low",0.965
same,normalized growth,"locus YEL003W, strain gim4, active compounds read low",1.01
same,normalized growth,"locus YEL037C, strain rad23, active compounds read low",1.01
same,normalized growth,"locus YEL061C, strain CIN8 (second series), active compounds read low",1.01
same,normalized growth,"locus YEL061C, strain CIN8, active compounds read low",0.994
same,normalized growth,"locus YER002W, strain NOP16, active compounds read low",0.979
same,normalized growth,"locus YER015W, strain faa2, active compounds read low",1.02
same,normalized growth,"locus YER016W, strain bim1, active compounds read low",1
same,normalized growth,"locus YER110C, active compounds read low",0.985
same,normalized growth,"locus YER111C, strain swi4, active compounds read low",1.02
same,normalized growth,"locus YER155C, strain BEM2 (second series), active compounds read low",0.996
same,normalized growth,"locus YER155C, strain BEM2, active compounds read low",0.975
same,normalized growth,"locus YER167W, strain BCK2, active compounds read low",0.986
same,normalized growth,"locus YFR010W, strain ubp6, active compounds read low",1.02
same,normalized growth,"locus YGL078C, strain dbp3, active compounds read low",0.963
same,normalized growth,"locus YGL086W, strain mad1, active compounds read low",0.964
same,normalized growth,"locus YGL167C, strain pmr1, active compounds read low",1.01
same,normalized growth,"locus YGL173C, strain kem1, active compounds read low",1.01
same,normalized growth,"locus YGL227W, strain vid30, active compounds read low",1.01
same,normalized growth,"locus YGL240W, strain doc1, active compounds read low",1.01
same,normalized growth,"locus YGL248W, strain PDE1, active compounds read low",0.998
same,normalized growth,"locus YGL253W, strain hxk2, active compounds read low",1.01
same,normalized growth,"locus YGR078C, strain PAC10, active compounds read low",0.989
same,normalized growth,"locus YGR135W, strain pre9, active compounds read low",1
same,normalized growth,"locus YGR252W, strain gcn5, active compounds read low",0.967
same,normalized growth,"locus YHR013C, strain ard1, active compounds read low",1.03
same,normalized growth,"locus YHR027C, strain rpn1, active compounds read low",1.03
same,normalized growth,"locus YHR030C, strain SLT2, active compounds read low",0.987 and 0.951
same,normalized growth,"locus YHR079C, strain IRE1 (second series), active compounds read low",0.966
same,normalized growth,"locus YHR079C, strain IRE1, active compounds read low",0.951
same,normalized growth,"locus YHR094C, strain hxt1, active compounds read low",0.97
same,normalized growth,"locus YHR129C, strain ARP1, active compounds read low",0.994
same,normalized growth,"locus YHR142W, strain chs7, active compounds read low",1.03
same,normalized growth,"locus YHR200W, strain rpn10, active compounds read low",0.971
same,normalized growth,"locus YIL066C, strain RNR3, active compounds read low",0.992
same,normalized growth,"locus YIL073C, strain SPO22, active compounds read low",1.03
same,normalized growth,"locus YIL125W, strain kgd1, active compounds read low",0.92 (active)
same,normalized growth,"locus YIR030C, strain dcg1, active compounds read low",0.966
same,normalized growth,"locus YJL092W, strain hpr5, active compounds read low",1.01
same,normalized growth,"locus YJL095W, strain BCK1 (second series), active compounds read low",1.01
same,normalized growth,"locus YJL095W, strain BCK1, active compounds read low",0.993 and 0.94
same,normalized growth,"locus YJL115W, strain asf1, active compounds read low",1.02
same,normalized growth,"locus YJL129C, strain trk1, active compounds read low",1.01
same,normalized growth,"locus YJL134W, strain LCB3, active compounds read low",0.993
same,normalized growth,"locus YJL154C, strain vps35, active compounds read low",1.01
same,normalized growth,"locus YJL164C, strain tpk1, active compounds read low",1
same,normalized growth,"locus YJL166W, strain qcr8, active compounds read low",1.01
same,normalized growth,"locus YJL168C, strain set2, active compounds read low",0.986
same,normalized growth,"locus YJL187C, strain SWE1 (second series), active compounds read low",0.992
same,normalized growth,"locus YJL187C, strain SWE1, active compounds read low",1.01
same,normalized growth,"locus YJR043C, strain POL32, active compounds read low",1.01
